Measured values reported in PubChem BioAssay (NCI).
About 79,000 compounds went through this panel and 15% of them were active in at least one assay; those are over-represented in the sample as a whole. A number with no mark means an inactive call. Active and inactive are the calls of the source. Cut-off read from the data, not from the text of the source: active = growth inhibition above about 70%; inactive = the rest.

Columns and labels:
[1] = NCI Yeast Anticancer Drug Screen. Data for the rad50 strain (AID 155);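 note: 0% = growth of vehicle-only cultures of the same strain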; conditions: S. cerevisiae rad50 strain growth inhibition; at 50.0 µM; active compounds read high
Outline: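 Inhibition values express reduced yeast growth in compound-treated cultures relative to vehicle-treated controls.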

[2] = NCI Yeast Anticancer Drug Screen. Data for the mec2-1 strain (AID 157); conditions: S. cerevisiae mec2-1 strain, at 50.0 µM, active compounds read high
Outline: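 Compounds were applied to mec2-1 yeast cells. Their growth was then compared with that of vehicle-treated cultures to give growth inhibition.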

[3] = NCI Yeast Anticancer Drug Screen. Data for the sgs1 mgt1 strain (AID 161);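 note: 0% = growth of cultures given vehicle only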; conditions: S. cerevisiae sgs1 mgt1 strain, at 50.0 µM, active compounds read high
Outline: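 Yeast cells carrying a defined DNA-repair defect were exposed to test compounds. Growth inhibition was measured relative to vehicle-treated controls.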

[4] = NCI Yeast Anticancer Drug Screen. Data for the cln2 rad14 strain (AID 165);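 note: 0% = growth equal to vehicle treated cultures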; conditions: S. cerevisiae cln2 rad14 strain, at 50.0 µM, active compounds read high
Outline: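 Strain: cln2 rad14 yeast, altered in cell cycle control and DNA damage repair. Read-out: growth inhibition vs vehicle.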

[5] = NCI Yeast Anticancer Drug Screen. Data for the bub3 strain (AID 167); conditions: S. cerevisiae bub3 mutant strain, at 50.0 µM, active compounds read high
Outline: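 Steps: expose the mutant yeast strain to compound; grow alongside vehicle-treated cultures; measure growth; express inhibition against the vehicle cultures.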

[6] = NCI Yeast Anticancer Drug Screen. Data for the mlh1 rad18 strain (AID 175); conditions: S. cerevisiae mlh1 rad18 strain growth inhibition; at 50.0 µM; active compounds read high
Outline: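 A repair-deficient yeast strain is exposed to test compound, and growth is scored relative to vehicle-treated controls.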

| SMILES | growth inhibition [1] | growth inhibition [2] | growth inhibition [3] | growth inhibition [4] | growth inhibition [5] | growth inhibition [6] |
| --- | --- | --- | --- | --- | --- | --- |
| N#Cc1ccc(Cc2ccccn2)cc1Cl | -1.55% | -1.55% | -8.9% | 2.1% | -18.9% | 4.25% |
| O=C(O)c1ccccc1Cl | -8% | -11.5% | 3.75% | 30.9% | 5.2% | 16.4% |
| N.N.N.N.O=C([O-])CCl.O=C([O-])CCl.[Co+3].[O-][Cl+3]([O-])([O-])[O-] | -32.1% | -0.45% | -30.4% | 26.7% | -6.5% | -17.5% |
| N#CC(C#N)=Cc1cccc(F)c1 | 37% | 25.2% | 19.4% | 15.6% | 20.2% | 31.9% |
| O=c1[nH]cc(N=Cc2ccccc2F)c(=O)[nH]1.[Cl][Pt][Cl] | 20.6% | 6.15% | 24.7% | 26.9% | -0.2% | 8.95% |
| CCOC(=O)C(Cc1ccc(N(CCCl)CCCl)cc1)NC(=O)C(C)NC(C)=O (configuration not stated) | 0.45% | -7.3% | -15.5% | 15.7% | -0.6% | 7% |
| O=C(O)[C@H](O)[C@@H](O)C(=O)O.[Pb] | 7.05% | -4.35% | -2.9% | -36.9% | 6.85% | -9.2% |
| Cn1nnc(C(N)=O)n1 | -9.65% | -15.2% | -15.8% | -12.8% | -4.2% | -18.8% |
| COC(=O)C(O)(c1ccccc1)C1CCCC1 (configuration not stated) | 20.8% | -10.1% | -10.6% | 11.9% | 10.1% | -9.5% |
| Clc1cc[c]([Sb]2([c]3ccc(Cl)cc3)([c]3ccc(Cl)cc3)[O]C(C(Cl)(Cl)Cl)[O]2)cc1 (configuration not stated) | 98.3% (active) | 98.5% (active) | 98.2% (active) | 98.2% (active) | 97% (active) | 97.8% (active) |
| CCC1(CCNC(=O)CCl)C(=O)NC(=O)NC1=O | 3.05% | -4.5% | 6.8% | -38.1% | 4.55% | -8.6% |
| O=C(Nc1ccccc1)N(C1=NCC(CI)S1)c1ccc(F)cc1F (configuration not stated) | 18.3% | 6.75% | -6.95% | 7.7% | 2.95% | -40.1% |
| CSP(N)(=O)OC(C)C (configuration not stated) | -16.9% | 11.8% | -15.6% | -23.6% | -33.6% | 15.8% |
| CCCN(CCC)CCc1ccc(OC2=CCN(C)CC2)cc1 | -22.6% | -22.1% | 8.85% | 16.6% | -15.8% | -55% |
| O.O.[Cl][Pt+2][Cl].[NH-]CC[NH-] | 23.6% | 10.7% | -2.15% | 41.5% | 16% | 9.85% |
| O=[N+]([O-])c1cccc(P(=O)(O)O)c1 | -7.3% | 53.5% | 3.35% | 5.25% | -4.5% | 0.85% |
| CCOC(=O)C(N)C[S][Sn]([CH3])([CH3])[Cl] (configuration not stated) | 19.1% | 21.8% | 20.6% | 18.2% | 21.7% | -26.6% |
| O=[N+]([O-])C1(Cl)CCC(Cl)([N+](=O)[O-])CC1 (configuration not stated) | 5.85% | -6.2% | -2.1% | -23.4% | -14.6% | -18.3% |
| O=P(OCCCCCl)(OCCCCCl)C(Cl)Cl | -6.4% | -11.6% | 0.65% | 5.8% | 4.5% | 6.5% |

| SMILES | growth inhibition [1] | growth inhibition [2] | growth inhibition [3] | growth inhibition [4] | growth inhibition [5] | growth inhibition [6] |
| --- | --- | --- | --- | --- | --- | --- |
| COc1ccc2c(c1OC(C)=O)-c1cc(OC(C)=O)cc3c1C(C2)NCC3 (configuration not stated) | 11.7% | -4% | -5.7% | 6.65% | 1.9% | 4.4% |
| CN(C(=O)COc1ccc([N+](=O)[O-])cc1Cl)c1ccc(S(=O)(=O)F)cc1 | 13.8% | -1.85% | -10.9% | -10.4% | 1.25% | 16.5% |
| CC(C)(C)Nc1ccccc1.[C-]#[O+].[C-]#[O+].[C-]#[O+].[Cr] | -7.75% | -2.3% | -0.55% | 10.3% | 28.4% | 6.3% |
| C=COC(N)=O | 0.8% | -2.7% | 5.05% | -0.9% | 0.05% | -8.15% |
| Cn1nc2ccc3nccc(NCCNCCCl)c3c2n1 | 6.95% | -30.8% | -22.1% | 2.7% | -19.2% | -20.8% |
| S=P(Oc1cc(Cl)c(Cl)cc1Cl)(N1CCOCC1)N1CCOCC1 | 37.1% | 8.85% | 42% | 35% | 12.3% | 19.9% |
| CC(=O)O[C@H]1CC[C@]2(C)[C@H]3CC[C@]4(C)[C@@H](OC(C)=O)CC[C@H]4[C@@H]3[C@H](C=O)[C@]2(O)C1 | 7.9% | 4.35% | -8.6% | 4.25% | -0.75% | 8.7% |
| COc1ccc(CCN)cc1OC | 37.5% | 9.9% | 23% | -82% | -5.05% | -24.2% |
| CN1C2CCC1CC1(C2)SCCS1 | 2.5% | 3.85% | 3.1% | 6.2% | 6.85% | 4.45% |
| COc1nc(N2CCNCC2)nc2c1CCCC2 | 4.85% | -10.7% | -21.1% | 17.8% | -0.75% | -0.45% |
| CCCCCCCCSP(SCCCCCCCC)SCCCCCCCC | -11.8% | -0.1% | -25.3% | 2.7% | 1.25% | 0.9% |
| COc1ccc2c(c1O)C1=CC(=O)CC[C@]13CCN(C)[C@H]3C2 | -14.1% | -38.3% | -14.2% | 6.15% | -15.2% | -10.2% |
| C=C1C(=O)OC2/C=C(\C)CC/C=C(/C)CC(OC(=O)/C(=C/CO)CO)C12 (configuration not stated) | 6.3% | -11.6% | 14.7% | 13% | -6% | -54.7% |
| Cc1cc(C)c(O)c(C)c1 | 10.2% | -18.3% | -5.45% | 14.4% | -5.25% | 4.45% |
| CCC1CCC2CCCC(C)N12 (configuration not stated) | 9.05% | 4.25% | -3.2% | 1.5% | 8.2% | 7.75% |
| CCCCC1(CCSC(=S)OCC)C(=O)NC(=O)NC1=O | 12.6% | -12.1% | 1.55% | -36.4% | -2.7% | -11.8% |
| O=C1/C(=C\c2ccccc2)C2OCC=C3CN4CCC56c7ccccc7N1C5C2C3CC46 (configuration not stated) | -18.6% | -33.1% | -3.9% | -3.25% | -19.9% | -9.05% |
| COC(=O)/C=C/[C@H]1[C@H](C)N1S(=O)(=O)c1ccc(C)cc1 (some centres not stated) | 8.75% | 20.1% | 14.8% | 4.4% | -22.6% | -7.25% |
